According to PubChem BioAssay AID488859 (Sanford-Burnham Center for Chemical Genomics, 2010):
The whole screen tested about 1,400 compounds, of which about 970 (69%) were called active. Another 5% or so got no clear call; they are omitted. Cut-off read from the data, not from the text of the source: active = inhibition above about 45%; inconclusive = no clear call, values can overlap the other calls; inactive = below that. The set was probably picked from earlier hits. These entries were drawn from the full list.

biological target: Ubiquitin-conjugating enzyme E2 N (Homo sapiens) (UniProt P61088); assay: retested blockers of UBC13 chain formation – biochemical, TR-FRET, single concentration, confirmation (AID 488859); conditions: UBC13 polyubiquitination, at 10 µM, hits give high values
Sequence (P61088 whole entry, looked up): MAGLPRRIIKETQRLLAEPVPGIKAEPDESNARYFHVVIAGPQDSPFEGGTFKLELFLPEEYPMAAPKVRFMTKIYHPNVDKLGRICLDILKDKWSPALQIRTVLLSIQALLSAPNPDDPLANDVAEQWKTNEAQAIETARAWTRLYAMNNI

Structure (SMILES)	inhibition
CNCC(O)c1cc(F)c(OCc2ccccc2)c(OCc2ccccc2)c1F (stereo unspecified)	50.4% (active)
